Shiga toxin inh = A qHTS for Small Molecule Inhibitors of Shiga Toxin; Vero cells, Shiga toxin protein synthesis inhibition reporter; inhibition, % at 38.7 µM; 9.2% of 290,000 active; AID 2315, 2010; in the data active = inhibition mostly above about 28%, no sharp cut-off; inactive = mostly below about 43%
LmPK inh = qHTS Assay for Inhibitors of Leishmania Mexicana Pyruvate Kinase (LmPK); 0.37% of 290,000 active; purified LmPK, Kinase-Glo ATP luminescence, 1 h; Potency, µM (titrated, usually from 57.5 µM), usual class: inhibitors; Q27686
Target sequence (Q27686 whole entry, looked up): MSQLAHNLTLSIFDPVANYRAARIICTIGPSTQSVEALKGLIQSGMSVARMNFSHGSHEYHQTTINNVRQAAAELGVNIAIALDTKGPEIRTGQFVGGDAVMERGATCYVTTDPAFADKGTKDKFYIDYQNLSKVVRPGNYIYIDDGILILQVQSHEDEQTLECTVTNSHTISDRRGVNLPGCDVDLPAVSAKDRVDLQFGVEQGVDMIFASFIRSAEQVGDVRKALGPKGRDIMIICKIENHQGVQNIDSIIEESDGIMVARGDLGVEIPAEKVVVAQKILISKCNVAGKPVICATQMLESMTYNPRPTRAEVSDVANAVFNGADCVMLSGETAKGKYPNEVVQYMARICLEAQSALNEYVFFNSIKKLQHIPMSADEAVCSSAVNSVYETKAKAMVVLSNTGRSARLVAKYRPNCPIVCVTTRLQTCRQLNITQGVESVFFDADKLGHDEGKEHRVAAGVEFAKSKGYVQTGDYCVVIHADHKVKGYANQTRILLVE
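Pyruvate kinase activity monitored as ATP production (luciferase luminescence). Conditions: 0.1 nM enzyme, 0.5 mM PEP, 0.1 mM ADP, 1 h, RT; normalized against uninhibited and no-enzyme wells.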
NS1 inh = qHTS Assay for Inhibitors of Influenza NS1 Protein Function | Potency, µM (highest dose often 46.1 µM) | 0.4% of 270,000 active | AID 2326, 2010; calls by dose curve; also: actives are rising curves; nearly all actives have a fitted effect of over 50% in size
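A cell-based growth assay was used: compounds that relieve NS1-induced slow growth of budding yeast raise OD600. Assay medium was yeast nitrogen base with ammonium sulphate and -URA supplement, pH 6.0, with 2% galactose.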
CHX counter = Cycloheximide Counterscreen for Small Molecule Inhibitors of Shiga Toxin. cell reporter, cycloheximide protein synthesis inhibition counterscreen. max response, %. 12% of 300,000 active. AID 2314, 2010; in the data active = max response mostly above about 13%, no sharp cut-off; inactive = mostly below about 14%; also: read at 38.3 µM for the half of the compounds with a filed dose
Giardia FBPA inh = qHTS Assay for Inhibitors of Fructose-1,6-bisphosphate Aldolase from Giardia Lamblia; A8B2U2; purified Giardia FBPA; Potency, µM (top dose mostly 59.6 µM), actives largely listed as inhibitors; 0.71% of 290,000 active; AID 2451, 2010; also: nearly all actives have a fitted effect of over 55% in size
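40 nM FBPA preincubated 10 min at RT with compound (up to 57.5 uM final), then substrate plus GAPDH/TPI/NAD/arsenate coupling and diaphorase/resazurin added. Fluorescence read after 20 min at RT, 525/598 nm.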
Each line names hits and unclear results; the compound was inactive in the other large screens. In the library only some 14% were active in any assay of this set; here they are far more common. Unless noted, calls follow the shape of the dose curve; as a rule, active = well fitted curve in the direction sought with a large enough effect; inconclusive = small, poorly fitted or top-dose-only effect, or another doubt; inactive = no such curve, though single readings can be large; an effect the other way counts as inactive or inconclusive.

COc1cc(C2C(C(C)=O)=C(O)C(=O)N2c2ccc(Br)cn2)ccc1O (stereo unspecified)	none
c1ccc(COc2ccc(OCCN3CCCCC3)cc2)cc1	Shiga toxin inh 47, CHX counter 87, Giardia FBPA inh inconclusive
O=C(C[n+]1cccc(CO)c1)Nc1nc2ccccc2s1	CHX counter 33.6
O=C(O)C1OC(O)C(O)C(O)C1O (stereo unspecified)	none (no result: Shiga toxin inh, LmPK inh, NS1 inh, CHX counter)
O=C(/C=C/c1ccc([N+](=O)[O-])cc1)/C=C/c1ccco1	Shiga toxin inh 73.1, CHX counter 37.5
CNC(=O)c1cc2c(ccc3ccccc32)o1	Shiga toxin inh 81.5, CHX counter 32.5
COc1ccc(-c2nc3ccccc3n2OC(C)C(=O)O)cc1 (stereo unspecified)	Shiga toxin inh 76, CHX counter 35
CC1CCCN(C(=S)NCCc2ccccc2)C1 (stereo unspecified)	Shiga toxin inh 54, CHX counter 26
N#C/C(=C\c1ccc[nH]1)C(=O)c1ccccc1	Shiga toxin inh 99, CHX counter 33
COc1ccc(CNC(=O)C/C(C)=N/NC(=O)C(c2ccccc2)c2ccccc2)cc1	none
CC(/C=N/NC(=O)c1cc(-c2ccc(C)s2)[nH]n1)=C\c1ccccc1	none
O=C(NCCN1CCOCC1)C1CCCN(S(=O)(=O)c2ccc(F)cc2)C1 (stereo unspecified)	none (no result: Giardia FBPA inh)
O=C(Nc1ccc(F)cc1F)c1csc(-c2ccccc2)n1	Shiga toxin inh 69.8, CHX counter 23.5
COCCNC(=O)c1cc2sccc2n1C	none
COC(=O)CCN(c1ccccc1)S(=O)(=O)c1cc(-c2cc(C)no2)ccc1OC	none
O=C(c1cccnc1)N1CCCC(Nc2ccc(F)cc2)C1 (stereo unspecified)	none
Cc1ccc(C=C2C(=O)c3ccccc3C2=O)s1	Shiga toxin inh 45, LmPK inh 13µM, CHX counter 56
O=C(NCCc1c[nH]c2ccccc12)c1ccc(F)cc1F	Shiga toxin inh 116, CHX counter 25
Cc1ccc(C2=NN(C(=O)c3ccccc3F)C(c3ccccc3F)C2)cc1 (stereo unspecified)	none
CCOC(=O)c1cc(C)n(CCCN2CCOCC2)c1C	none
Cc1[nH]c2ccccc2c1/C=C/c1nc2ccccc2c(=O)n1CCO	Shiga toxin inh 48.7, CHX counter 24.7
O=C(CSc1nnc(CNC(=O)c2ccccc2)o1)NCc1ccc2c(c1)OCO2	none (no result: Giardia FBPA inh)
CCC(=NC1CC1)c1c(O)n(C2CCCCC2)c(=O)[nH]c1=O	none
Cc1ccccc1NC(=O)N1CCNC(=O)C1CC(=O)Nc1cc(Cl)ccc1Cl (stereo unspecified)	none (no result: Giardia FBPA inh)
Cc1ccc(CCNC(=O)C2CCCN(C(=O)N(C)C)C2)cc1 (stereo unspecified)	none
O=[N+]([O-])c1ccc(-c2nc(NCc3cccnc3)c3ccccc3n2)cc1	Shiga toxin inh 53.2, CHX counter 23.4
CCC(=O)Nc1ccc(Cl)c(NC(=O)c2cccc(OC)c2)c1	none
COc1ccc(-c2c(C)nn3c(-c4ccccc4)cc(-c4ccccc4)nc23)cc1OC	none (no result: LmPK inh, NS1 inh, Giardia FBPA inh)
COc1cc(C(=O)Nc2ccc(-c3nnc(-c4ccco4)o3)cc2)cc(OC)c1OC	none (no result: Giardia FBPA inh)
Cc1nc(Cl)sc1C(=O)Nc1ccc2ccccc2c1	Shiga toxin inh 192, CHX counter 66
COc1cc(NC(=O)c2ccc(NC3=NC4CS(=O)(=O)CC4S3)cc2)cc(OC)c1OC (stereo unspecified)	none
CCN(CC)C(=S)SCC(=O)c1ccccc1	Shiga toxin inh 68, CHX counter 62
Cc1cc(/C=C(\C#N)C(=O)Nc2ccccc2F)c(C)[nH]1	Shiga toxin inh 64, CHX counter 46
Cc1ccc(OCCSc2ncnc3nc[nH]c23)cc1	CHX counter 61
O=C(Nc1ccc2c(c1)OCCO2)C1CCCN1C(=O)Nc1ccc(F)cc1 (stereo unspecified)	CHX counter 11.6
COCCn1c(=O)cnc2cnc(Oc3ccc(OC)cc3)nc21	none (no result: Shiga toxin inh, LmPK inh, NS1 inh, CHX counter)
Cc1ccc(CCNc2ccccc2)c[n+]1[O-]	CHX counter 15.1
Cc1cccc(C)c1Nc1nnc(SCc2nc3ccccc3s2)s1	CHX counter 49.7
Cc1ccc(CN2CCN(C3CCCC3)C(CCO)C2)s1 (stereo unspecified)	none
CC1(C)CC(=O)C(C=Nc2ccc3c(c2)OCO3)=C(O)C1	Shiga toxin inh 81.4, CHX counter 39.1
O=Cc1ccccc1OCCOc1ccccc1C=O	Shiga toxin inh 52.2, CHX counter 34.4
Cc1ccsc1/C=N/N1CCN(Cc2ccccc2)CC1	Shiga toxin inh 38, CHX counter 24 (no result: NS1 inh)
O=C(O)CC1(CC(=O)Nc2cc(F)ccc2Cl)CCCCC1	none
C[C@H](N=C1NS(=O)(=O)c2ccccc21)C(=O)OCc1cc([N+](=O)[O-])cc2c1OCOC2	none
Cc1ccsc1C1NC(=O)c2c(sc3c2CCN(C)C3)N1 (stereo unspecified)	NS1 inh inconclusive, Giardia FBPA inh inconclusive
COc1cc(C(=O)Nc2ccc(C(=O)O)cc2)ccc1OC(C)=O	LmPK inh 25µM (no result: NS1 inh)
C/C(=N/NC(=O)c1ccc(Br)s1)c1cccnc1	CHX counter 23
Cc1ccc(N=C2NC(=O)/C(=C/c3cccn3C)S2)c(C)c1	none
O=C(NCc1ccco1)c1ccc(-c2ccc(Cl)cc2)o1	Shiga toxin inh 78, CHX counter 37 (no result: NS1 inh)
COc1ccccc1N(Cc1cc(=O)[nH]c2ccccc12)C(=O)C(C)C	none
O=C(CN1CCN(c2ccccn2)CC1)Nc1ccc2ccccc2c1	Shiga toxin inh 60, CHX counter 45
CCOC(=O)c1sc(NC(=O)c2ccc(C)s2)cc1C	Shiga toxin inh 68.5, CHX counter 65.1
COc1ccc(NC(=O)c2ccccc2O)c(OC)c1	Shiga toxin inh 88, CHX counter 51
O=C(/C=C/C=C/c1ccccc1)CC1(O)C(=O)Nc2ccccc21 (stereo unspecified)	CHX counter 18.5 (no result: NS1 inh)
O=C(c1ccncc1)N1CCC2(CC1)CCN(c1ccccn1)CC2	none (no result: Shiga toxin inh, LmPK inh, NS1 inh, CHX counter)
CC(C)CNC(=O)c1cccc2c1-c1ccccc1C2=O	none
COC(=O)[C@H](COC(C)(C)C)NC(=O)O[C@@H]1C(=O)c2ccc(OC)cc2O[C@H]1c1cccc(C(F)(F)F)c1	none (no result: Shiga toxin inh, LmPK inh, NS1 inh, CHX counter)
CC1CC(OC(=O)C(O)c2ccccc2)CC(C)(C)C1 (stereo unspecified)	none (no result: LmPK inh, NS1 inh)
Nc1c(C(=O)Nc2ccccc2)sc2nc3c(c(-c4ccco4)c12)CCC3	Shiga toxin inh 48, CHX counter 19
O=C(c1cc2ccccc2s1)N1CCOCC1	none
CC1CCCC(C)N1C(=O)COC(=O)Cc1ccc(F)cc1 (stereo unspecified)	none
Cc1ccc(C(=O)CCC2CCCC2=O)cc1 (stereo unspecified)	Shiga toxin inh 53, CHX counter 50
Cc1ccc(N2C(=O)C3C4C=CC(CNC(=S)Nc5cccc(Cl)c5)(O4)C3C2=O)cc1 (stereo unspecified)	none
Cc1cc(C(=O)N/N=C/c2cc(Br)c(Br)o2)n[nH]1	Shiga toxin inh 80, CHX counter 23
